Records with an inconclusive call do not appear. A call without a number means that no potency is given here. Active and inactive are the calls of the source. Calls follow the shape of the dose curve; as a rule, active = well fitted curve in the direction sought with a large enough effect; inconclusive = small, poorly fitted or top-dose-only effect, or another doubt; inactive = no such curve, though single readings can be large; an effect the other way counts as inactive or inconclusive.
Key:
[1] = molecular target: Aldehyde dehydrogenase, mitochondrial (Homo sapiens) (UniProt P05091); assay: qHTS for Inhibitors of the Aldehyde Dehydrogenase Family (ALDH2) Primary screen (AID 2061308); details: ALDH2 enzyme inhibition qHTS, 1536-well; series mostly up to 56 µM; also: nearly all actives have a fitted effect of over 55% in size
[2] = molecular target: Retinaldehyde dehydrogenase 3 (Homo sapiens) (UniProt P47895); assay: qHTS for Inhibitors of the Aldehyde Dehydrogenase Family (ALDH1A3) Primary screen (AID 2061315); details: ALDH inhibition qHTS; series mostly up to 56 µM

**Q.** For `COc1c(Cl)cccc1NC(=O)c1c(NC(=O)Cc2ccccc2)sc2c1CCCC2`, which Potency [1] is on record?
**A.** inactive

**Q.** What about the Potency [2] of the same compound?
**A.** inactive

**Q.** What does the source list for `O=C(Nc1cccc2c1cnn2-c1ccc(F)cc1)c1ccccn1`?
**A.** Potency [1]: inactive; Potency [2]: inactive

**Q.** For `COc1cc(O)c(C(CC(=O)N2CCCC(C)C2)c2ccc(C)cc2)c(OC)c1` (stereo not drawn), which Potency [1] is on record?
**A.** inactive

**Q.** What about the Potency [2] of the same compound?
**A.** inactive

**Q.** For `CC(=O)Nc1sc2c(c1-c1cccs1)CCNC2`, which Potency [1] is on record?
**A.** inactive

**Q.** And the Potency [2]?
**A.** inactive

**Q.** What does the source list for `O=C(O)c1ccc(O)c2ncc(N3CCCCC3)cc12`?
**A.** Potency [1]: inactive; Potency [2]: inactive

**Q.** `Cc1cc(C)nc(NC(=S)N2CCN(c3cccc(S(C)(=O)=O)c3)CC2)c1` was tested. Which Potency [1] did it give?
**A.** inactive

**Q.** What about the Potency [2] of the same compound?
**A.** inactive

**Q.** What does the source list for `CC(=O)c1ccc(N2CCN(S(=O)(=O)c3ccc4c(c3)CCCN4C(C)=O)CC2)cc1`?
**A.** Potency [1]: inactive; Potency [2]: inactive

**Q.** What does the source list for `Cn1ncc(Cl)c1C1N=C(Nc2nc3ccccc3o2)NC2=C1C(=O)CCC2` (stereo not drawn)?
**A.** Potency [1]: inactive; Potency [2]: inactive

**Q.** What does the source list for `Cc1cc2c(s1)c1cnn(Cc3ccccc3C)c(=O)c1n2C`?
**A.** Potency [1]: inactive; Potency [2]: inactive

**Q.** Which Potency [1] does the source give for `Cc1cccc(C)c1-n1c(SCC(=O)Nc2ccc(C(=O)O)cc2)nnc1-c1ccc([S+](=O)([O-])N2CCCC2)cc1` here?
**A.** inactive

**Q.** What about the Potency [2] of the same compound?
**A.** inactive

**Q.** What does the source list for `COc1ccc(C2Nc3ccccc3C(=O)N2Cc2cccs2)cc1COc1c(C)cc(NC(C)=O)cc1C` (stereo not drawn)?
**A.** Potency [1]: inactive; Potency [2]: inactive

**Q.** Which Potency [1] does the source give for `O=C(NCCc1nc2ccccc2n1CCOc1ccc(Cl)cc1)C1CCCCC1` here?
**A.** inactive

**Q.** And the Potency [2]?
**A.** inactive

**Q.** `CCOc1ccc(NC(=O)Nc2ccc(-c3nc4ccccc4[nH]3)cc2)cc1` was tested. Which Potency [1] did it give?
**A.** inactive

**Q.** And the Potency [2]?
**A.** inactive

**Q.** What does the source list for `Cc1ccc(-c2ccc(=O)n(CC(=O)NCCc3ccc(O)cc3)n2)cc1`?
**A.** Potency [1]: inactive; Potency [2]: inactive

**Q.** For `CCOC(=O)/C=C/c1cc(F)c(S(=O)(=O)N2CCN(S(=O)(=O)c3ccc4c(c3)OCCO4)CC2)cc1F`, which Potency [1] is on record?
**A.** inactive

**Q.** What about the Potency [2] of the same compound?
**A.** inactive

**Q.** Which Potency [1] does the source give for `O=C(Nc1nnc(-c2ccncc2)s1)Nc1ccc(Cl)cc1Cl` here?
**A.** inactive

**Q.** What about the Potency [2] of the same compound?
**A.** inactive

**Q.** Which results are given for `COc1ccc(C2NC(=O)c3ccccc3N2)cc1COc1c(C)cc(NC(C)=O)cc1C` (stereo not drawn)?
**A.** Potency [1]: inactive; Potency [2]: inactive

**Q.** For `O=C1CCCC2=C1C(c1[nH]ncc1Cl)N=C(Nc1nc3c(Br)cccc3o1)N2` (stereo not drawn), which Potency [1] is on record?
**A.** inactive

**Q.** What about the Potency [2] of the same compound?
**A.** inactive

**Q.** Which results are given for `Cc1ccc(S(=O)(=O)NCC(=O)Nc2nc(-c3ccccc3)cs2)cc1`?
**A.** Potency [1]: inactive; Potency [2]: inactive

**Q.** How did the Potency [1] turn out when `CCCn1c(-c2ccc(F)cc2)nc2c(N(C)CCN(C)C)nc(C)nc21` was run?
**A.** inactive

**Q.** What about the Potency [2] of the same compound?
**A.** inactive

**Q.** What does the source list for `Cc1cnc(-c2ccccc2C(C)C)nc1NCC1CCN(C)CC1`?
**A.** Potency [1]: inactive; Potency [2]: inactive

**Q.** Which results are given for `COC/C=C/c1cc(F)c(S(=O)(=O)N2CCN(S(=O)(=O)c3ccc4c(c3)OCCO4)CC2)cc1F`?
**A.** Potency [1]: inactive; Potency [2]: inactive

**Q.** What does the source list for `CCCN(Cc1cccs1)c1ncnc2ccc(-c3ccc4c(c3)OCO4)cc12`?
**A.** Potency [1]: inactive; Potency [2]: inactive

**Q.** For `O=C(OC/C=C/CSc1nnc(-c2cccc3ccccc23)o1)c1ccc(F)cc1`, which Potency [1] is on record?
**A.** inactive

**Q.** And the Potency [2]?
**A.** inactive

**Q.** Which results are given for `O=C(OCC#CCSc1nnc(-c2cccc3ncccc23)o1)c1ccc(F)cc1`?
**A.** Potency [1]: inactive; Potency [2]: inactive

**Q.** Which Potency [1] does the source give for `O=C(O)c1ccc(-c2ccc3ncnc(NCCc4cnc[nH]4)c3c2)o1` here?
**A.** inactive

**Q.** And the Potency [2]?
**A.** inactive

**Q.** Which Potency [1] does the source give for `Cn1nnnc1Sc1ncnc2scc(-c3cc4ccccc4o3)c12` here?
**A.** inactive

**Q.** What about the Potency [2] of the same compound?
**A.** inactive

**Q.** How did the Potency [1] turn out when `c1cncc(CNc2ccnc(-c3ccc4c(c3)OCO4)n2)c1` was run?
**A.** inactive

**Q.** And the Potency [2]?
**A.** inactive

**Q.** Which results are given for `Cc1ccc(OCCn2c(CCNC(=O)c3ccc4ccccc4c3)nc3ccccc32)cc1`?
**A.** Potency [1]: inactive; Potency [2]: inactive

**Q.** For `O=[S+]([O-])(Nc1ccccc1)c1ccc(NCc2cccc(Cl)c2F)cc1`, which Potency [1] is on record?
**A.** inactive

**Q.** And the Potency [2]?
**A.** inactive

**Q.** `Cc1cc2c(s1)c1cnn(Cc3c(Cl)cccc3Cl)c(=O)c1n2C` was tested. Which Potency [1] did it give?
**A.** inactive

**Q.** And the Potency [2]?
**A.** inactive

**Q.** Which results are given for `CCN(CC)CCCn1c(-c2ccccc2)nc2c(NCCOC)nc(C)nc21`?
**A.** Potency [1]: inactive; Potency [2]: inactive

**Q.** With `C[C@H]1CC[C@@]2(OC1)O[C@H]1CC3C4CC[C@H]5C[C@@H](O)CC[C@]5(C)C4=CC(=O)[C@]3(C)[C@H]1[C@@H]2C` (stereo partly drawn) as the compound, how does the Potency [1] read?
**A.** inactive

**Q.** What about the Potency [2] of the same compound?
**A.** inactive

**Q.** For `Cc1cc2c(s1)c1cnn(Cc3ccc(C(C)C)cc3)c(=O)c1n2C`, which Potency [1] is on record?
**A.** inactive

**Q.** And the Potency [2]?
**A.** inactive

**Q.** For `O=S(=O)(NC1CCC(NS(=O)(=O)c2c(F)cccc2F)CC1)c1ccc2c(c1)OCCO2` (stereo not drawn), which Potency [1] is on record?
**A.** inactive

**Q.** And the Potency [2]?
**A.** inactive

**Q.** How did the Potency [1] turn out when `c1nc(NCCCN2CCCCC2)c2cc(-c3ccc4c(c3)OCO4)ccc2n1` was run?
**A.** inactive

**Q.** And the Potency [2]?
**A.** inactive

**Q.** Which results are given for `Cc1cccc(CNc2ncnc3ccc(-c4ccc5c(c4)OCO5)cc23)c1`?
**A.** Potency [1]: inactive; Potency [2]: inactive

**Q.** Which results are given for `COc1cccc(CNc2ccc(S(=O)(=O)Nc3cnc4ccccc4c3)cc2)c1O`?
**A.** Potency [1]: inactive; Potency [2]: inactive

**Q.** With `Cn1c2ccsc2c2ncn(Cc3ccc(F)cc3)c(=O)c21` as the compound, how does the Potency [1] read?
**A.** inactive

**Q.** And the Potency [2]?
**A.** inactive

Source: PubChem BioAssay (NCATS)
